Keap1 Nrf2 FP – Keap1-Nrf2 protein-protein interaction inhibitors, primary screen, biochemical, fluorescence polarization, single point | Kelch-like ECH-associated protein 1 (Homo sapiens), Q14145 | 0.15% of 340,000 active | inhibition, % at 9.4 µM | Keap1 Kelch-Nrf2 peptide fluorescence polarization, 1536-well | AID 504523, 2011; in the data active = inhibition above about 12%;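 note: human Keap1 Kelch domain with fluorescein labeled Nrf2 9mer peptide probe; 0% = neutral control wells and 100% = peptide positive control; higher means more block of Keap1 binding to Nrf2 peptide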
RTF Ca sens act – cardiac RTF calcium sensitivity activators, primary screen, biochemical, IANBD-TnC fluorescence, EC20 calcium | activation, % at 7.2 µM | Troponin I, cardiac muscle (Homo sapiens) + Troponin T, cardiac muscle (Homo sapiens) + … | 0.24% of 340,000 active | IANBD-labeled TnC RTF fluorescence at EC20 calcium; 0% EC20 calcium, 100% full calcium;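 active = activation above the mean over all tested compounds plus 3 SD, cut at about 30% in these data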;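 note: rise in fluorescence read as greater calcium sensitivity of cardiac thin filaments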
eLon inh – inhibitors of E. coli Lon protease, primary screen, biochemical, fluorescence polarization | inhibition, % at 7.94 µM | P0A9M0 | purified E. coli Lon protease | 0.42% of 360,000 active; in the data active = inhibition above about 13%, passing the limit was not always enough;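 note: 0% = enzyme with probe and DMSO and 100% = no enzyme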
Target sequence (P0A9M0 whole entry, looked up): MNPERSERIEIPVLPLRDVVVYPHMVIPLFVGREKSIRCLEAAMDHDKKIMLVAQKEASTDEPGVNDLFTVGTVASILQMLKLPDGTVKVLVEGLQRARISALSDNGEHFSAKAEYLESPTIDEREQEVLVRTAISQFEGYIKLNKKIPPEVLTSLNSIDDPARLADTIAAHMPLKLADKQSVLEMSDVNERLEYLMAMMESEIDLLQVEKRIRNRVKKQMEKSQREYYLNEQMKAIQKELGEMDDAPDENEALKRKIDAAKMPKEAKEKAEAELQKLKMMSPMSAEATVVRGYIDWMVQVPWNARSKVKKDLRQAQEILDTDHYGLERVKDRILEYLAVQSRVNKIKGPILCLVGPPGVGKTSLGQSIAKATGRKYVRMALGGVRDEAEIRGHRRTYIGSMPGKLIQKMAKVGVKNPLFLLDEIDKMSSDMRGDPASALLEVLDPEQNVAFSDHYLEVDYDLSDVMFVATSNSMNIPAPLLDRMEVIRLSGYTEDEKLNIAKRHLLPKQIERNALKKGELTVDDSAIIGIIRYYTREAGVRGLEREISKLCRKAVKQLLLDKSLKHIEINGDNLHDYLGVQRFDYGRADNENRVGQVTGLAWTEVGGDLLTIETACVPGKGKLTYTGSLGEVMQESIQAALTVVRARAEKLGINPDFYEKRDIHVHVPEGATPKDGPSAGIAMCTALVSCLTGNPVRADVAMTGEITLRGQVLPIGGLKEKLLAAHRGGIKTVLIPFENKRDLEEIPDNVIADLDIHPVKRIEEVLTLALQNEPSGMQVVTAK
C-LANA FP – inhibitors of KSHV C-LANA binding to DNA, primary screen, biochemical, fluorescence polarization, FAM-LBS DNA, MBP-C-LANA, single point | Kaposi's sarcoma herpesvirus LANA C-terminal domain (residues 932-1162) DNA binding | inhibition, % at 9 µM | 0.078% of 340,000 active | AID 504423, 2011;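 active = highest replicate inhibition at or above 60% at 9 µM, even if other replicates fall short; inactive = all replicates below 60% inhibition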;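 note: 0% = neutral control wells and 100% = 4 µM acridine orange control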
Cardiac RTF inh – cardiac RTF calcium sensitivity inhibitors, primary screen, biochemical, IANBD-TnC fluorescence, EC70 calcium | 0.12% of 340,000 active | inhibition, % at 7.15 µM | IANBD-labeled cardiac RTF, Ca2+ fluorescence;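 active = inhibition above the mean inhibition of all tested compounds plus 3 SD, cut at about 17% in these data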;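 note: assay run at fixed EC70 calcium of 1.6 mM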
RTF inh confirm – cardiac RTF calcium sensitivity inhibitors, confirmation, biochemical, fluorescence readout. shares compounds with Cardiac RTF inh. reconstituted cardiac thin filaments. 8% of 360 active. inhibition, % at 7.15 µM; in the data active = inhibition above about 18%
DNA intercal 2 – DNA intercalator detection, dose response, counter-screen for C-LANA DNA-binding inhibitor project, biochemical, dry powder; shares compounds with C-LANA FP; Acridine orange-DNA displacement, fluorescence polarization; AC50, µM (highest dose often 35 µM), for the others: at the highest dose activity change, negative = inhibition; 20 tested, under 10 active; AID 588364, 2011;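 active = signal drop with an AC50 no more than ten times the top valid dose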
Active calls of the source: *; nt = no result given; ! = not active in a repeat. Shown are actives, neighbours in structure and some others; about 0.82% of the full set was active somewhere.

SMILES	Keap1 Nrf2 FP	RTF Ca sens act	eLon inh	C-LANA FP	Cardiac RTF inh	RTF inh confirm	others
C[C@@H](O)CC(=O)O	-5.9	4.0	7.7	-2.7	15.2	nt
CCCCNC(=O)C1(C)CCN1C(=O)c1c(F)ccc(C)c1F (stereo unspecified)	nt	nt	-4.8	nt	nt	nt
O=C(O)C1Nc2ccc(Br)cc2C2C=CCC12 (stereo unspecified)	7.4	-38.5	-0.3	69.1*	59.5*	5.9	DNA intercal 2=3.3%
COc1ccc([N+](=O)[O-])cc1NC(=O)CSc1nncn1-c1ccccc1	2.4	-8.0	-9.5	1.4	18.7*	0.7
c1cc2c3c(cccc3c1)C(N1CCCCCC1)=N2	-5.9	-1.9	5.1	0.9	-3.3	nt
CC(=O)c1c(C)oc2c1cc(NS(=O)(=O)c1ccc(C(=O)O)cc1)c1ccccc12	5.3	-4.8	2.9	-0.1	4.6	nt
CCOC(=O)C1(C)CCCCN1C(=O)c1cccnc1 (stereo unspecified)	nt	nt	-1.4	nt	nt	nt
COc1ccc(CNC(=O)c2ccc(CS(=O)Cc3ccc(Cl)cc3)o2)cc1 (stereo unspecified)	-0.6	-2.3	2.3	1.1	2.5	nt
O=C(Nc1ccc(N2CCOCC2)c(Cl)c1)c1ccccc1Cl	-3.4	0.1	-8.6	0.2	49.8*	-5.2
O=C(NCc1ccccc1)c1ccc(F)c(S(=O)(=O)N2CCOCC2)c1	4.0	-29.4	-12.4	0.9	63.5*	-0.6
CCn1nc([N+](=O)[O-])c(C(C#N)c2nc3cc(C(F)(F)F)ccc3s2)c(Cl)c1=O (stereo unspecified)	-1.5	-10.9	1.2	2.7	18.6*	1.8
Cc1ccc2nc(NC(=O)COC(=O)CSc3nc(C)cc(C)n3)sc2c1	-1.0	-2.0	-1.2	-2.5	19.2*	-5.3
CC(C)(C)C1CCc2c(C(=O)NNC(=O)CCCC(=O)O)csc2C1 (stereo unspecified)	0.9	-2.5	-11.6	0.0	17.2*	0.0
O=C1NC(=O)/C(=C/c2ccc(-c3cc(C(=O)O)ccc3Cl)o2)S1	0.3	-0.3	-9.6	4.8	-3.6	nt
CCc1cc(C(=O)N=Nc2c(O)[nH]c3ccc([N+](=O)[O-])cc23)c2ccccc2n1	-0.2	-3.9	-9.1	-0.5	17.2*	-7.3
CSc1ccc(/C=N/Nc2cccc(C(=O)O)c2)cc1	0.6	-13.7	8.6	78.2*	26.0*	5.4	DNA intercal 2=6.0%
O=C(O)Cc1c[nH]c2ccc(O)cc12	-3.1	3.5	2.4	-0.4	17.5*	1.2
CCCS(=O)(=O)N1CCC(C(=O)NCCCN2CCCC2=O)CC1	-3.0	-13.7	-1.8	-1.1	19.1*	0.2
Cc1cc(OCCCC(=O)NC2=NCCS2)ccc1Cl	-3.5	-4.1	-1.9	0.2	17.2*	-3.0
O=C(N/N=C/c1cccc(F)c1)c1cc(-c2ccco2)nc2ccccc12	-6.4	-15.1	-8.4	-3.0	17.1*	0.1
Cc1c(-n2cc(C(=O)c3cc(F)ccc3O)cc(C#N)c2=O)c(=O)n(-c2ccccc2)n1C	-5.2	0.9	-27.2	0.7	-7.9	nt
C/C(=N\NC(=O)c1nnn(-c2nonc2N)c1-c1ccc2c(c1)OCO2)c1ccc(C)cc1	1.7	-5.0	-4.6	0.6	-10.6	nt
O=C(CCCCCN1C(=O)c2ccccc2C1=O)Nc1ccccc1	-3.2	1.2	-2.4	0.1	18.5*	-5.2
Cn1c(SCC(=O)N2c3ccccc3Sc3ccccc32)nc2ccccc21	-3.0	6.1	7.4	0.4	18.9*	-5.3
COc1ccc(Cl)cc1NC(=O)C(C)N(C)Cc1ccc(C(F)(F)F)cc1 (stereo unspecified)	-2.1	2.7	-1.2	0.8	17.6*	-1.4
SMILES	Keap1 Nrf2 FP	RTF Ca sens act	eLon inh	C-LANA FP	Cardiac RTF inh	RTF inh confirm	others
CNC(=O)C1(C)CCN1C(=O)Cc1ccc(C(C)C)cc1 (stereo unspecified)	nt	nt	8.8	nt	nt	nt
CCOc1cccc(=O)c2c(C)n(-c3ccc(C(=O)O)cc3)c(C)c12	-4.1	-0.7	-1.5	6.1	-3.6	nt
Cc1cc(Br)cn2c(Cc3ccccc3)c(C3CCCCC3)nc12	nt	nt	-9.0	nt	nt	nt
N#Cc1ccc(N2CCc3ccccc3C2)c([N+](=O)[O-])c1	-5.0	-2.1	-12.0	-2.0	188.0*	-4.8
CC1(C)CC(=O)C2=C(C1)NC(=O)CC2	nt	nt	-1.9	nt	nt	nt
CCCn1c2ccccc2c2cnn(CC(=O)NCCCN3CCCC(C)C3)c(=O)c21 (stereo unspecified)	4.3	-2.3	-11.4	2.6	-13.3	nt
N#C/C(=C\c1ccccc1)C(=O)NCCN1CCOCC1	-1.5	-0.3	-0.8	-0.1	-3.9	nt
CC(C)CNC(=O)/C=C/C=C/c1ccc2c(c1)OCO2	-0.9	4.3	-6.1	0.7	-1.7	nt
Cc1ccc(S(=O)(=O)N(C)C)cc1NC(=O)C(C)OC(=O)C1CCC1 (stereo unspecified)	-5.3	2.2	-14.6	-0.7	-5.3	nt
C#CCN(C[C@H]1[C@H](OC(=O)NCc2ccc(OC)c(OC)c2)[C@H](OC(=O)NCc2ccc(OC)c(OC)c2)C[C@@H](C(=O)OC)[C@H]1C(=O)OC)S(=O)(=O)c1ccc(C)cc1	nt	nt	2.1	nt	nt	nt
NC(=O)c1ccc(NC(=O)COC(=O)C2CCN(S(=O)(=O)c3cccs3)CC2)cc1	-4.5	-0.1	0.3	0.9	-6.8	nt
O=[N+]([O-])c1ccc(OCc2cccc(COc3ccc([N+](=O)[O-])cc3)n2)cc1	-5.9	0.6	-8.6	3.1	17.4*	-4.3
Cc1ccc(S(=O)(=O)Nc2ccccc2F)cc1C(=O)N1CCN(c2ccccc2O)CC1	-2.1	-0.6	-1.2	1.7	2.2	nt
CC1=NN(c2cccc(C(=O)O)c2)C(=O)/C1=C\C=C\c1ccco1	7.0	-36.3	-8.0	91.6*	34.5*	11.1	DNA intercal 2=8.6%
CN(c1ccccc1)S(=O)(=O)c1ccccc1Br	-3.4	4.2	1.6	1.9	17.2*	0.2
O=C(O)COc1ccc(/C=N/NC(=O)c2ccc(-c3csc(Nc4ccc(Cl)cc4)n3)cc2)cc1	-2.9	-22.0	2.3	-0.4	34.3*	18.4*
Cc1ccc(N2CC(C(=O)N3CCN(c4ccccc4)CC3)CC2=O)cc1 (stereo unspecified)	0.0	3.7	5.0	0.8	17.0*	-3.8
Cc1ccc(C2CC(c3ccc(NS(C)(=O)=O)cc3)=NN2C(=O)c2ccco2)cc1 (stereo unspecified)	-3.5	3.8	-1.5	0.0	20.2*	-2.9
O=c1c(O)cccc2cc(O)c(O)c(O)c12	-5.3	-39.8	14.6	81.9*	87.2*	50.7*

Screening results as filed in PubChem.
